Measured values: PubChem BioAssay (NCATS)
Values without a mark were called inactive. Inconclusive results are not listed. The source made the active and inactive calls. Unless noted, the call rests on the fitted dose curve; in most records, active means well fitted curve in either direction with a large enough effect (not every such curve was filed as active); inconclusive means small, poorly fitted or top-dose-only effect, or another doubt; inactive means flat fitted curve, though single readings scatter.

Assays:
[1] = target: Lysosomal acid glucosylceramidase (Homo sapiens) (UniProt P04062); assay: Glucocerebrosidase-p2 (AID 348; in the data active means potency below about 10 µM; further: potency means the concentration at half of the fitted maximal effect); conditions: purified GBA, blue fluorogenic substrate, 40 min
Lysosomal acid glucosylceramidase (Homo sapiens), sequence (P04062 whole entry, looked up): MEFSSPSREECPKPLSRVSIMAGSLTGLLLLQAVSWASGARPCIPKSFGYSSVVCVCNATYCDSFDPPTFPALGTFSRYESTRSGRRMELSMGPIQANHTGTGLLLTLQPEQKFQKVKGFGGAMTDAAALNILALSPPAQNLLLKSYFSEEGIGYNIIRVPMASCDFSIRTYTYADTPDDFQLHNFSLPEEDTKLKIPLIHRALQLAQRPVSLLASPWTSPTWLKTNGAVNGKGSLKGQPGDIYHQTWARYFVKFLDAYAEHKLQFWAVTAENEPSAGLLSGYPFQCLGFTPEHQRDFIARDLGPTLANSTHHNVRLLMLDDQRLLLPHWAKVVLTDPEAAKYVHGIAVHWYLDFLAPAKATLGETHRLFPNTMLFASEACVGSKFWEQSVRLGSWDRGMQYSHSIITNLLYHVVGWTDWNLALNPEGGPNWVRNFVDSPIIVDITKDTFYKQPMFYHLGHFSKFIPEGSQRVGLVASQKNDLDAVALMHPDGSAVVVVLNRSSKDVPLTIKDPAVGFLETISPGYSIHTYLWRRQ
Outline: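 Compounds titrated from 0.6 nM upwards against 0.2 nM enzyme in pH 5.9 citric acid/KH2PO4, taurocholate, tween-20; blue fluorogenic substrate 80 uM, 40 min room temperature, stopped and read Ex 365/Em 440 for AC50.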

[2] = AP1 Signaling Pathway (AID 357); conditions: ME-180 AP-1-bla reporter, EGF-induced, beta-lactamase ratio, 5 h; at 7.69 µM (top of the series) unless noted;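 further: ME-180 reporter cells stimulated with EGF at its EC50 level; on the % scale 0 is the no-effect control and ±100 the full control effect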
Outline: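 Cells are seeded overnight, exposed to compound titrations and an EC50 level of EGF for 5 hours at 37 °C, then loaded with CCF4 dye for 2.5 hours. Beta-lactamase activity under the AP-1 element is read as a blue/green ratio.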

[3] = target: Cytochrome P450 1A2 (Homo sapiens) (UniProt P05177); assay: p450-cyp1a2 (AID 410; calls by dose curve; further: potency means the concentration at half of the fitted maximal effect;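 on activity change, negative = inhibition: -100% = full effect of reference inhibitor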); conditions: recombinant CYP1A2, luciferin-ME demethylation, luminescence; series mostly up to 11.4 µM
Cytochrome P450 1A2 (Homo sapiens), sequence (P05177 whole entry, looked up): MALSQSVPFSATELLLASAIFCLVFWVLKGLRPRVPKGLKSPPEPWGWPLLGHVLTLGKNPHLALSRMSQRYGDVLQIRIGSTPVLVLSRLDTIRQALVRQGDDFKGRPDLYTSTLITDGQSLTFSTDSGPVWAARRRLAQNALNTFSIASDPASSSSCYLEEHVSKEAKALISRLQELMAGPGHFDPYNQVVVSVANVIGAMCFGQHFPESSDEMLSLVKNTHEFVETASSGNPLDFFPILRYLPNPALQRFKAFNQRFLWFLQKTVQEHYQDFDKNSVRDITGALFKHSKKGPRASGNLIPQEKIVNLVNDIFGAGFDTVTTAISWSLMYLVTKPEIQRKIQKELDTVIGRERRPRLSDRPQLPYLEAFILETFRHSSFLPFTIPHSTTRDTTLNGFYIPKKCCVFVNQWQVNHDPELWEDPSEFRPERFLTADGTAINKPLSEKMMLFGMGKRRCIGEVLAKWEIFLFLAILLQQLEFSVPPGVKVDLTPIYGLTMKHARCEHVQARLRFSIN
Outline: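 Inhibition was calculated relative to 57 uM furafylline (full inhibition). The reaction used human CYP1A2 at 20nM with Luciferin-ME at its Km, 100uM, driven by an NADPH-regenerating system for 60 min at room temperature.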

[4] = NFAT Signaling Pathway (AID 444); conditions: Jurkat NFAT-bla M1, carbachol, beta-lactamase ratio, 5 h; at 7.69 µM (top of the series) unless noted;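 further: carbachol stimulus at about its EC50 of 1 µM final; on the % scale 0 is the no-effect control and ±100 the full control effect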
Outline: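 Read-out: CCF4 FRET ratio (460 nm/530 nm) after 1 h RT dye loading, used for %activity and AC50 from titration series. Cells: Jurkat NFAT-β-lactamase/M1 line, treated with compound plus 1 uM carbachol for 5 h, 37 °C.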

[5] = Stat Signaling Pathway (AID 446); conditions: ME-180 SIE beta-lactamase reporter, IL-6 stimulated, 5 h; at 7.69 µM (top of the series) unless noted;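 further: ME-180 cervical cancer cells given 40 pM IL-6 alongside compound; SIE-controlled beta-lactamase reporter measured as 460/530 nm FRET emission ratio; on the % scale 0 is the no-effect control and ±100 the full control effect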
Outline: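 Reporter line: ME-180 cervical carcinoma, SIE-beta-lactamase. Treatment: compound with 40 pM IL-6, 5 hrs, 37 C, in low-serum OPTI-MEM with 10 mM HEPES pH 7.3. Detection: 460/530 nm fluorescence.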

[6] = target: Glucocorticoid receptor (Homo sapiens) (UniProt P04150); assay: GR-GFP Redistribution (AID 450;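 active means compounds whose dose series gives a full or clear partial fitted curve of increased nuclear translocation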; further: potency means the concentration at half of the fitted maximal effect); conditions: U2OS GR-GFP nuclear translocation, laser cytometry, 2 h
Glucocorticoid receptor (Homo sapiens), sequence (P04150 whole entry, looked up, the tested form may be a part): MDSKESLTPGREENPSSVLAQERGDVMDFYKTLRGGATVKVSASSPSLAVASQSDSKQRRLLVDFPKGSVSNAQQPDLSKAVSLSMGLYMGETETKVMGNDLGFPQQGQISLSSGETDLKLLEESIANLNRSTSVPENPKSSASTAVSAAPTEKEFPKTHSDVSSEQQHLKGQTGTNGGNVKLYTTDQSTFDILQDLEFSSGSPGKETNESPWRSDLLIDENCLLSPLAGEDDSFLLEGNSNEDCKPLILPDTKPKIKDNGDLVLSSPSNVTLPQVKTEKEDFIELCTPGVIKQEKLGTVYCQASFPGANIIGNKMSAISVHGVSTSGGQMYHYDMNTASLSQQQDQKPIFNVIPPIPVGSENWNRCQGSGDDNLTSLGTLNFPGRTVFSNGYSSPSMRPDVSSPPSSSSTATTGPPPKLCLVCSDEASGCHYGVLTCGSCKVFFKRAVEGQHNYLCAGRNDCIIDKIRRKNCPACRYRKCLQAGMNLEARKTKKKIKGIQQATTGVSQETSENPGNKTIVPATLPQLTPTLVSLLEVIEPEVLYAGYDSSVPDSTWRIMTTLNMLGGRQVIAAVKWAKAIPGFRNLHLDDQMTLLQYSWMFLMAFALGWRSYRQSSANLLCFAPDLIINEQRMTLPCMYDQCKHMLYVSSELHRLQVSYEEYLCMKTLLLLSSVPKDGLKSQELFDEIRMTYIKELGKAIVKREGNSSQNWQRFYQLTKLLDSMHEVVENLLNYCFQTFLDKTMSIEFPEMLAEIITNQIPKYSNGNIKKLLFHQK

[7] = target: Glucocorticoid receptor (Homo sapiens) (UniProt P04150); assay: GR-EFC Redistribution (AID 451; calls by dose curve; further: potency means the concentration at half of the fitted maximal effect); conditions: CHO-K1 GR-EFC translocation, beta-gal luminescence, 2 h
Outline: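 Translocation of GR-ED fusion to nuclear EA restores b-gal, read by luminescence after 1 h room-temperature detection. Engineered CHO-K1 biosensor cells, 1,000/well, exposed 2 h at 37 C to titrations up to 46 uM final.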

[8] = target: Mitogen-activated protein kinase 10 (Mus musculus) (UniProt Q61831); assay: JNK3 AlphaScreen Assay (AID 530); conditions: JNK3 lysate, c-Jun phosphorylation; series mostly up to 11.4 µM;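 further: kinase came from lysate of stimulated human HepG2 cells; signal reports phosphorylation of biotinylated GST-cJun 1-79 at Ser73 with 10 µM ATP; on the % scale 0 is the no-effect control and ±100 the full control effect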
Outline: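 Room-temperature AlphaScreen kinase assay; pre-activated HepG2 lysate as JNK3 source, biotin-GST-cJun(1-79) substrate, 10 uM ATP, compound 15 min preincubation.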

[9] = target: 3',5'-cyclic-AMP phosphodiesterase 4B (Homo sapiens) (UniProt Q07343); assay: qHTS Assay for Inhibitors of PDE-IV (AID 607; active means well fitted activation curve with a large enough effect in the main read-out, with a control signal flat, not every such curve was filed as active; further: % of control where 0% means no effect); conditions: HEK293 ACTOne CNG channel cells, membrane potential fluorescence; series mostly up to 22.9 µM
3',5'-cyclic-AMP phosphodiesterase 4B (Homo sapiens), sequence (Q07343 whole entry, looked up): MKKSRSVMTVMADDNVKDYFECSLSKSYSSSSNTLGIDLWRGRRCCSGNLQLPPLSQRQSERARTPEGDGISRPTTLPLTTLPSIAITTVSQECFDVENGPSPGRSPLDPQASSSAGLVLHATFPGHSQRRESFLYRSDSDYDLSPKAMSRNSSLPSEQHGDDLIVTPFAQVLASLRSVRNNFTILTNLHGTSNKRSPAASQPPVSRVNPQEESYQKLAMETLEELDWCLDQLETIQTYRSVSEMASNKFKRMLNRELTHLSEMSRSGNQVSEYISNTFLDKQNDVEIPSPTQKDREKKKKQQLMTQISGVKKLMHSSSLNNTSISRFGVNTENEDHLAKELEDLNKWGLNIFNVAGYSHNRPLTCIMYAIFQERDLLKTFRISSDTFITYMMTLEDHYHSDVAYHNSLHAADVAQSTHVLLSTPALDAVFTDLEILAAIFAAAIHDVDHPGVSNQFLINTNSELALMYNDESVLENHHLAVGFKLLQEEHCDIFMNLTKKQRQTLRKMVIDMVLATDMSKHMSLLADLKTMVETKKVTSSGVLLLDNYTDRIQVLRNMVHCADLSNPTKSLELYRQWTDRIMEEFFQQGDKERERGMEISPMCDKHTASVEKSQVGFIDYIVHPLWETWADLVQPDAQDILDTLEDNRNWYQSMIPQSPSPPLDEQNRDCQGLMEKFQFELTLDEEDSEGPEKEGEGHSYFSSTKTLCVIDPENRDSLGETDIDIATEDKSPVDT
Outline: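 Cell-based read-out of cAMP via a modified cyclic nucleotide-gated channel and membrane potential dye (535/590 nm) in HEK293 cells expressing PDE4 endogenously. Compounds tested up to 22.9 uM final; 100 uM RO 20-1724 reference.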

Row | SMILES | Potency [1] [µM] | activity change, negative = inhibition [2] [%] | Potency [3] | activity change, negative = inhibition [4] [%] | activity, negative = inhibition [5] [%] | Potency [6] [µM] | Potency [7] [µM] | Potency [8] | Potency [9] | activity change, negative = inhibition [3]
1 | C[C@H]1[C@H](C)OC(=O)C[C@H](O)C[C@H](O)C[C@H](O)CC[C@H](O)[C@H](O)CC(=O)C[C@H](O)[C@H](C(=O)O)[C@H](O)C[C@H](O[C@@H]2O[C@@H](C)[C@H](O)[C@@H](N)[C@@H]2O)C=CC=CC=CC=CCCC=CC=C[C@@](C)(O)[C@H]1O | > 11.4 | 4.16 | inactive | 2.48 | -6.26 | > 46 | > 9.22 | inactive | inactive | 
2 | O=C(O)Cn1ccnc1[N+](=O)[O-] | > 11.4 | 9.71 | inactive | -1.99 | 6.87 | > 46 | > 9.22 | inactive | inactive | 
3 | O=S(=O)(O)[C@@H](c1ccccc1)[C@@H](O)c1ccccc1 | > 11.4 | 1.17 |  | 8.34 | 8.88 | > 46 | > 9.22 | inactive | inactive | -13.9% [at 2.29 µM]
4 | COc1ccc2nccc(SCC(=O)O)c2c1 | > 11.4 | 7.58 | 3.98 µM (active) | 6.79 | -2.7 | > 46 | > 9.22 | inactive | inactive | 
5 | CN(C(=O)c1ccncc1)c1ccccc1 | > 11.4 | -3.23 | inactive | 6.33 | 0.69 | > 46 | > 9.22 | inactive | inactive | 
6 | CC1(CCC(=O)OC2CCCCC2)OCCO1 | > 11.4 | 4.96 | inactive | 19.8 | 4.55 | > 46 | > 9.22 | inactive | inactive | 
7 | C[C@H](CN(C)C)C(=O)c1ccccc1C(=O)O | > 11.4 | -1.25 | inactive | -1.83 | 14.8 | > 46 | > 9.22 | inactive | inactive | 
8 | C/C(CC/C(C)=N/O)=N/O | > 11.4 | 4.13 |  | 2.59 | -4.99 | > 46 | > 9.22 | inactive | inactive | -12.6% [at 2.29 µM]
9 | O=C(O)[C@H](CCc1ccccn1)c1ccccc1 | > 11.4 | -0.682 | inactive | -1.01 | 0.534 | > 46 | > 9.22 | inactive | inactive | 
10 | Cc1cc(C)nc(SCCc2cccc[n+]2C)n1 | > 11.4 | -4.14 |  | -24.4 | 6.72 | > 46 | > 9.22 | inactive | inactive | -18.6% [at 2.29 µM]
11 | NCS(=O)(=O)O | > 11.4 | -4.59 |  | 2.65 | -0.0948 | > 46 | > 9.22 | inactive | inactive | -5.6% [at 2.29 µM]
12 | Nc1ccn([C@@H]2O[C@H](COC(=O)C34CC5CC(CC(C5)C3)C4)[C@@H](O)[C@@H]2O)c(=O)n1 | > 11.4 | 9.17 |  | 16.8 | -0.882 | > 46 | > 9.22 | inactive | inactive | -18.7% [at 2.29 µM]
13 | O=C(N/N=C\c1cccc(O)c1)c1ccncc1 | > 11.4 | -2.52 | inactive | -7.01 | 4.22 | > 46 | > 9.22 | inactive | inactive | 
14 | O=C(O)CCC(O)=C1S(=O)(=O)OCCOS1(=O)=O | > 11.4 | -1.99 | inactive | 2.36 | 2.62 | > 46 | > 9.22 | inactive | inactive | 
15 | OCCn1cnc2c(SCc3ccccc3)ncnc21 | > 11.4 | -4.68 | 3.16 µM (active) | 1.04 | -1.73 | > 46 | > 9.22 | inactive | inactive | 
16 | CN(C)CCCNc1cc(O)c2c(c1O)C(=O)c1ccccc1C2=O | > 11.4 | 9.25 |  | 23.5 | 26 | > 46 | > 9.22 | inactive | inactive | -23.1% [at 2.29 µM]
17 | CS(=O)(=O)N(CC(=O)O)Cc1ccccc1 | > 11.4 | 13.2 | inactive | 14.9 | 10.2 | > 46 | > 9.22 | inactive | inactive | 
18 | Nc1ncnc2c1ncn2C[C@@H](O)C(=O)O | > 11.4 | 8.44 | inactive | 2.36 | -0.0646 | > 46 | > 9.22 | inactive | inactive | 
19 | Nc1nc(=O)c2[nH]cnc2n1O | > 11.4 | 10.1 | inactive | -5.74 | 7.15 | > 46 | > 9.22 | inactive | inactive | 
20 | O=C(O)CSc1cc(-c2ccccc2)nc2ccccc12 | > 11.4 | 4.39 |  | 10.2 | -6.65 | > 46 | > 9.22 | inactive | inactive | -4.7% [at 2.29 µM]
21 | O=P(O)(CCP(=O)(O)c1ccccc1)c1ccccc1 | > 11.4 | -9.71 | inactive | 12.9 | 1.66 | > 46 | > 9.22 | inactive | inactive | 
22 | CC1=NN(c2ccccc2)C(=O)[C@@H]1N=Nc1ccc(S(N)(=O)=O)cc1 | > 11.4 | 6.08 | 1.26 µM (active) | 9.48 | -4.22 | > 46 | > 9.22 | inactive | inactive | 
23 | C#CCOCCCC(=O)O | > 11.4 | -3.26 | inactive | 0.738 | 4.1 | > 46 | > 9.22 | inactive | inactive | 
24 | N[C@@H](CSCc1ccc(I)cc1)C(=O)O | > 11.4 | -1.51 |  | 0.82 | 10.1 | > 46 | > 9.22 | inactive | inactive | -12% [at 2.29 µM]
25 | Nc1nc(-c2cccnc2)cc(-c2cc(-c3cccnc3)nc(N)n2)n1 | > 11.4 | 16.4 |  | 12.8 | 1.62 | > 46 | > 9.22 | inactive | inactive | -15.9% [at 2.29 µM]
26 | O=C(O)[C@@H]1[C@@H](C(=O)NCc2ccccn2)[C@@H]2C=C[C@@H]1O2 | > 11.4 | -9.66 |  | -3.89 | -3.58 | > 46 | > 9.22 | inactive | inactive | -0.1% [at 2.29 µM]
27 | O=S(=O)(O)[C@@H](CO)c1ccccc1 (tested in a mixture with another compound) | > 11.4 | -0.645 |  | 3.56 | -7.29 | > 46 | > 9.22 | inactive | inactive | -1.9% [at 2.29 µM]
28 | O=C(O)[C@@H]1CS[C@@]2(CCCN(Cc3ccccc3)C2)N1 | > 11.4 | 8.03 |  | 18.2 | 2.47 | > 46 | > 9.22 | inactive | inactive | -12% [at 2.29 µM]
